SMILES strings stand for the structures. This is part of a sample that, as a whole, favours compounds with a hit. Of some 83,000 tested, about 20% had one in any assay.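 Cells were grown in 96-well plates and exposed to the test compound at a single concentration for 48 hours; results are reported as percent growth, with values below 10 considered active.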 Values without a mark were called inactive. Calls of active or inactive are those of the source.

This assay concerns HL-60(TB) leukemia. The assay is described as follows: NCI-60 one-dose screen, 48 h (100 = growth as untreated, 0 = no growth, -100 = all killed). The note with it: 10 µM unless noted.
Regarding `Cc1ccc(NC(=O)C2CCC(CN3CCN(C)CC3)CC2)cc1Nc1nccc(-c2cccnc2)n1` (stereo not given), the growth is 110%.
Consider `O=Nc1ccc2ccccc2c1O`, for which the growth was 74.3%.
Consider `COc1ccc(S(=O)(=O)n2ccc(-c3ccc4c(c3)CCC(C)(C)O4)n2)cc1OC`, for which the growth was 94.7%.
In the case of `COc1ccc(-c2nnc(COc3ccc(NC(=O)Nc4cc(C(F)(F)F)cc(C(F)(F)F)c4)cc3F)o2)cc1`, the growth was -17.2% (active).
Turning to `CSc1ncnc2c1ncn2C1CCCO1` (stereo not given), the growth was 99.9%.
For `O=S(=O)(NCCCNc1nccc(-n2ccc3cccnc32)n1)c1cccc(C(F)(F)F)c1` the value was 109%; for `COc1ccc(C2CC(c3ccc(OC)cc3O)=NN2c2ccc(S(N)(=O)=O)cc2)cc1` (stereo not given), -23.2% (active); for `NC(=O)C(O)(c1ccccc1)c1ccccc1`, 99%.
In the case of `O=C1c2cc3c(cc2-c2c1c1cc(F)c(F)cc1c(=O)n2CCCn1ccnc1)OCO3`, the growth is -15.4% (active).
Take `Cn1cc(-c2csc(-c3cn(CCCN4CCOCC4)c4ccccc34)n2)c2cccnc21`: the growth is 70.9%.
On to `O=C(S)CNC(=O)c1ccccc1`, for which the growth is 91%.
Consider `CCCCN1CCN(c2ccc3nc(-c4ccc5nc(-c6ccc(OC)c(OC)c6)[nH]c5c4)[nH]c3c2)CC1`, for which the growth was -25.1% (active).
As for `Cn1c(NCCc2ccc(O)c(O)c2)nc2c1c(=O)n(Cc1ccc(Cl)c(Cl)c1)c(=O)n2C`, the growth is 14.8%.
For `O=S(=O)(O)C(Nc1ccccc1)c1ccccc1` (stereo not given), the growth was 87.2%.
As to `Cc1cccc2c1O/C(=C\c1ccc([N+](=O)[O-])o1)C2=O`, the growth was -25.7% (active).
With `C=C1C(=O)O[C@H]2[C@H]1CC/C(COC(=O)/C=C\C(=O)NCc1ccc(Cn3c(=O)sn(CCCI)c3=O)cc1)=C\CC[C@@]1(C)O[C@@H]21` the figure was -36.6% (active).
`COc1ccc(C(=O)N/N=C/c2cc(C(F)(F)F)ccc2Cl)cc1`: the growth is 100%.
For `N/C(=N\O)c1ccncc1`, the growth was 102%.
For the compound `Fc1cc(F)cc(C(c2c[nH]c3ccccc23)c2c[nH]c3ccccc23)c1`, the growth was 147%.
`COc1ccc(/C=C2\COc3ccc(-c4ccccc4)cc3C2=O)c(OC)c1`: the growth was 56.9%.
Regarding `O=C1c2c(c3c4ccccc4n(CCCCCCBr)c3c3[nH]c4ccccc4c23)C(=O)N1O`, the growth is -41.7% (active).
As to `O=C(COc1ccc(/C=C2\Oc3ccccc3C2=O)cc1)Nc1nc2ccccc2s1`, the growth is -68.9% (active).
In the case of `CCC(=O)Oc1ccc(/C(=C(\C)c2ccccc2)c2ccc(OCCN(CC)CC)cc2)cc1`, the growth was 45.1%.
For `O=C1/C(=C/c2cn(-c3ccccc3)nc2-c2ccccc2)SC(=S)N1c1ccc(Cl)cc1`, the growth is 86%.
Take `CC(=O)Oc1cc(C)c(OC(C)=O)c(C)c1C`: the growth was 101%.
On to `COc1ccc(/C=C/c2nc3ccccc3c(=O)n2-c2ccc(C#Cc3ccc(C(C)(C)C)cc3)cc2C)c(OC)c1`, for which the growth is 67.4%.
Take `Cc1c(C(=O)N[C@H](CO)Cc2ccccc2)[nH]c2ccc(Cl)cc2c1=O`: the growth was 99.7%.
Regarding `Cc1cccc(NC(=O)Nc2ccc(-n3cnc4cc(-c5ccc(O)cc5)ccc43)cc2)c1`, the growth is 8.69% (active).
For `CC(=O)OCC1O[C@@H](OC(C)=O)[C@@H](NC(=O)NS(=O)(=O)c2ccccc2)C(OC(C)=O)[C@@H]1OC(C)=O` (stereo not given in full), the growth is 95.7%.
For `O=C1Nc2ccccc2/C1=C/C(=N/c1nnc(-c2ccccc2)s1)c1ccccc1` the value was -32.9% (active).
Turning to `COc1cc(C2C(C#N)=C(N)Oc3cc4c(cc32)OCO4)cc2c1OCO2` (stereo not given), the growth is -43% (active).
Consider `Nc1ccc(N=Nc2ccc(S(=O)(=O)O)cc2)c2ccccc12`, for which the growth was 62.8%.
With `COc1ccc(C#Cc2ccc(=O)oc2-c2cc(OC)c(OC)c(OC)c2)cc1O`, the growth is 23.5%.
As to `O=C(Oc1ccccc1)C(Br)C(Br)c1ccccc1` (stereo not given), the growth is 2.65% (active).
With `CC(=O)c1sc2sc(C(C)=O)c(C)c2c1C` the figure was 90.1%; with `CCc1oc2ccccc2c1C(=O)c1cc(Br)c(O)c(Br)c1`, 53%; with `Cc1ccc(C(=O)c2ccccc2)c(C)c1`, 115%.
With `CC(O)C(O)C(O)C(O)C(O)C(=O)NNc1ccccc1` (stereo not given) the figure was 116%; with `CN(C)CCCNC(=O)C(c1ccccc1)c1ccccc1`, 106%; with `O=c1oc2c(cc1-c1ccc([N+](=O)[O-])cc1)C(O)Oc1ccccc1-2` (stereo not given), 71.9%.

The values above are taken from PubChem BioAssay (NCI).
